Experimental data from the supplement of paper PMC8728848.
Many of the other results were omitted from the sample, so the strongest signals are more common in it than they were.

Experiments:
Experiment in all cases: glycan array binding signal (z-score within array); higher = stronger binding
Settings in all cases: glycan notation: IUPAC condensed, linker removed
[1] = target: Fuc(a1-2)Gal(b1-3)[Fuc(a1-4)]GlcNAc(b1-2)Man(a1-3)[Fuc(a1-2)Gal(b1-3)[Fuc(a1-4)]GlcNAc(b1-2)Man(a1-3)]Man(b1-4)GlcNAc(b1-4)GlcNAc
In short: (§1)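 Glycan array data came from 3228 arrays in the Consortium for Functional Glycomics database, and only arrays with an available protein sequence were kept. Glycan names were put into IUPAC-condensed notation, and columns mapping to the same glycan were averaged. The binding signal is a within-array Z-score, averaged across arrays of one protein sequence run at different concentrations or buffers and across linkers. A negative Z-score can be read as non-binding.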

[2] = target: Fuc(a1-2)Gal(b1-4)GlcNAc(b1-2)Man
In short: as §1

[3] = target: Fuc(a1-2)[Gal(a1-3)]Gal(b1-4)GlcNAc(b1-2)Man
In short: as §1

[4] = target: Fuc(a1-2)[Gal(a1-4)]Gal(b1-4)GlcNAc
In short: as §1

[5] = target: Fuc(a1-2)[GalNAc(a1-3)]Gal(b1-4)GlcNAc(b1-6)GalNAc
In short: as §1

[6] = target: Fuc(a1-3)[Gal(b1-4)]GlcNAc(b1-6)GalNAc
In short: as §1

[7] = target: Gal(a1-3)Gal(b1-3)GlcNAc(b1-2)Man
In short: as §1

[8] = target: Gal(a1-4)Gal(b1-3)GlcNAc(b1-2)Man(a1-3)[Gal(a1-4)Gal(b1-3)GlcNAc(b1-2)Man(a1-6)]Man(b1-4)GlcNAc(b1-4)GlcNAc
In short: as §1

[9] = target: Gal(b1-3)GlcNAc(a1-3)Gal(b1-4)GlcNAc
In short: as §1

[10] = target: Gal(b1-3)GlcNAc(b1-2)Man(a1-3)[GlcNAc(b1-4)][Gal(b1-3)GlcNAc(b1-2)Man(a1-6)]Man(b1-4)GlcNAc(b1-4)GlcNAc
In short: as §1

[11] = target: Gal(b1-3)GlcNAc(b1-3)Gal(b1-4)Glc
In short: as §1

[12] = target: Gal(b1-3)GlcNAc(b1-3)Gal(b1-4)GlcNAc(b1-3)Gal(b1-4)GlcNAc(b1-2)[Gal(b1-3)GlcNAc(b1-3)Gal(b1-4)GlcNAc(b1-3)Gal(b1-4)GlcNAc(b1-6)]Man(a1-6)[Gal(b1-3)GlcNAc(b1-3)Gal(b1-4)GlcNAc(b1-3)Gal(b1-4)GlcNAc(b1-2)Man(a1-3)]Man(b1-4)GlcNAc(b1-4)[Fuc(a1-6)]GlcNAc
In short: as §1

[13] = target: Gal(b1-4)GlcNAc(b1-2)Man(a1-3)Man(b1-4)GlcNAc(b1-4)GlcNAc
In short: as §1

[14] = target: Gal(b1-4)GlcNAc(b1-2)[Gal(b1-4)GlcNAc(b1-4)]Man(a1-3)[Gal(b1-4)GlcNAc(b1-2)[Gal(b1-4)GlcNAc(b1-6)]Man(a1-6)]Man(b1-4)GlcNAc(b1-4)GlcNAc
In short: as §1

[15] = target: Gal(b1-4)GlcNAc(b1-3)Gal(b1-4)GlcNAc(b1-2)Man(a1-3)[Gal(b1-4)GlcNAc(b1-3)Gal(b1-4)GlcNAc(b1-2)Man(a1-6)]Man(b1-4)GlcNAc(b1-4)GlcNAc
In short: as §1

[16] = target: Gal(b1-4)GlcNAc(b1-3)Gal(b1-4)GlcNAc(b1-3)Gal(b1-4)GlcNAc(b1-2)Man(a1-3)[Gal(b1-4)GlcNAc(b1-3)Gal(b1-4)GlcNAc(b1-3)Gal(b1-4)GlcNAc(b1-2)Man(a1-6)]Man(b1-4)GlcNAc(b1-4)GlcNAc
In short: as §1

[17] = target: Gal(b1-4)GlcNAc(b1-3)Gal(b1-4)GlcNAc(b1-3)Gal(b1-4)GlcNAc(b1-3)Gal(b1-4)GlcNAc(b1-3)Gal(b1-4)GlcNAc(b1-2)Man(a1-3)[Gal(b1-4)GlcNAc(b1-3)Gal(b1-4)GlcNAc(b1-3)Gal(b1-4)GlcNAc(b1-3)Gal(b1-4)GlcNAc(b1-3)Gal(b1-4)GlcNAc(b1-2)Man(a1-6)]Man(b1-4)GlcNAc(b1-4)[Fuc(a1-6)]GlcNAc
In short: as §1

[18] = target: Gal(b1-4)GlcNAc(b1-3)Gal(b1-4)GlcNAc(b1-3)Gal(b1-4)GlcNAc(b1-3)Gal(b1-4)GlcNAc(b1-3)Gal(b1-4)GlcNAc(b1-2)[Gal(b1-4)GlcNAc(b1-3)Gal(b1-4)GlcNAc(b1-3)Gal(b1-4)GlcNAc(b1-3)Gal(b1-4)GlcNAc(b1-3)Gal(b1-4)GlcNAc(b1-6)]Man(a1-6)[Gal(b1-4)GlcNAc(b1-3)Gal(b1-4)GlcNAc(b1-3)Gal(b1-4)GlcNAc(b1-3)Gal(b1-4)GlcNAc(b1-3)Gal(b1-4)GlcNAc(b1-2)Man(a1-3)]Man(b1-4)GlcNAc(b1-4)[Fuc(a1-6)]GlcNAc
In short: as §1

[19] = target: Gal(b1-4)GlcNAc(b1-3)Gal(b1-4)GlcNAc(b1-3)Gal(b1-4)GlcNAc(b1-3)Gal(b1-4)GlcNAc(b1-3)Gal(b1-4)GlcNAc(b1-3)Gal(b1-4)GlcNAc(b1-2)Man(a1-3)[Gal(b1-4)GlcNAc(b1-3)Gal(b1-4)GlcNAc(b1-3)Gal(b1-4)GlcNAc(b1-3)Gal(b1-4)GlcNAc(b1-3)Gal(b1-4)GlcNAc(b1-3)Gal(b1-4)GlcNAc(b1-2)Man(a1-6)]Man(b1-4)GlcNAc(b1-4)GlcNAc
In short: as §1

[20] = target: Gal(b1-4)GlcNAc(b1-3)Gal(b1-4)GlcNAc(b1-6)[Gal(b1-3)]GalNAc
In short: as §1

Gal(b1-6)Gal = target: Gal(b1-6)Gal
In short: as §1

Gal4S6S(b1-4)GlcNAc = target: Gal4S6S(b1-4)GlcNAc
In short: as §1

Gal6S(b1-3)GlcNAc = target: Gal6S(b1-3)GlcNAc
In short: as §1

[21] = target: GalNAc3S(b1-4)[Fuc(a1-3)]GlcNAc
In short: as §1

Glc(a1-4)Glc = target: Glc(a1-4)Glc
In short: as §1

[22] = target: Glc(a1-4)Glc(a1-4)Glc(a1-4)Glc
In short: as §1

GlcA(b1-3)GlcNAc = target: GlcA(b1-3)GlcNAc
In short: as §1

[23] = target: GlcNAc(a1-3)Gal(b1-4)GlcNAc
In short: as §1

[24] = target: GlcNAc(b1-2)[GlcNAc(b1-6)]Man(a1-6)[GlcNAc(b1-2)Man(a1-3)]Man(b1-4)GlcNAc(b1-4)[Fuc(a1-6)]GlcNAc
In short: as §1

[25] = target: GlcNAc(b1-2)[GlcNAc(b1-6)]Man(a1-6)[GlcNAc(b1-4)][GlcNAc(b1-2)Man(a1-3)]Man(b1-4)GlcNAc(b1-4)GlcNAc
In short: as §1

GlcNAc(b1-3)Gal = target: GlcNAc(b1-3)Gal
In short: as §1

[26] = target: GlcNAc(b1-3)[GlcNAc(b1-6)]GalNAc
In short: as §1

[27] = target: GlcNAc(b1-4)GlcNAc(b1-4)GlcNAc
In short: as §1

[28] = target: GlcNAc(b1-4)GlcNAc(b1-4)GlcNAc(b1-4)GlcNAc(b1-4)GlcNAc
In short: as §1

[29] = target: GlcNAc(b1-6)Gal(b1-4)GlcNAc
In short: as §1

GlcNAc(b1-6)GalNAc = target: GlcNAc(b1-6)GalNAc
In short: as §1

MurNAc(b1-4)GlcNAc = target: MurNAc(b1-4)GlcNAc
In short: as §1

[30] = target: Neu5Ac(a2-3)Gal(b1-3)GlcNAc(b1-2)Man(a1-3)[Neu5Ac(a2-3)Gal(b1-3)GlcNAc(b1-2)Man(a1-6)]Man(b1-4)GlcNAc(b1-4)GlcNAc
In short: as §1

[31] = target: Neu5Ac(a2-3)Gal(b1-3)GlcNAc6S
In short: as §1

[32] = target: Neu5Ac(a2-3)Gal(b1-3)]Neu5Ac(a2-3)Gal(b1-4)]GlcNAc
In short: as §1

[33] = target: Neu5Ac(a2-3)Gal(b1-4)[Fuc(a1-3)]GlcNAc(b1-3)Gal(b1-4)GlcNAc
In short: as §1

[34] = target: Neu5Ac(a2-3)Gal(b1-4)[Fuc(a1-3)]GlcNAc(b1-6)[Gal(b1-3)]GalNAc
In short: as §1

[35] = target: Neu5Ac(a2-3)Gal(b1-4)[Fuc(a1-3)]GlcNAc(b1-6)[Neu5Ac(a2-3)Gal(b1-3)]GalNAc
In short: as §1

[36] = target: Neu5Ac(a2-6)Gal(b1-4)GlcNAc(b1-2)[Neu5Ac(a2-6)Gal(b1-4)GlcNAc(b1-4)]Man(a1-3)[GlcNAc(b1-4)][Neu5Ac(a2-6)Gal(b1-4)GlcNAc(b1-2)[Neu5Ac(a2-6)Gal(b1-4)GlcNAc(b1-6)]Man(a1-6)]Man(b1-4)GlcNAc(b1-4)GlcNAc
In short: as §1

[37] = target: Neu5Ac(a2-6)Gal(b1-4)GlcNAc(b1-2)[Neu5Ac(a2-6)Gal(b1-4)GlcNAc(b1-6)]Man(a1-6)[Neu5Ac(a2-6)Gal(b1-4)GlcNAc(b1-2)Man(a1-3)][GlcNAc(b1-4)]Man(b1-4)GlcNAc(b1-4)GlcNAc
In short: as §1

Neu5Ac(b2-6)GalNAc = target: Neu5Ac(b2-6)GalNAc
In short: as §1

[38] = target: Neu5Gc(a2-3)Gal(b1-3)GlcNAc
In short: as §1

[39] = target: Neu5Gc(a2-8)Neu5Ac(a2-3)Gal(b1-4)GlcNAc
In short: as §1

B1: Pbx1 (Cryptococcus neoformans) (protein)
chain: ATTKCLVSGDQDSINNALALGGEGTTVTLCPGSVHRLNSSIIFTAPSQTLTTLGNPKDRNRAMLVVDGEDLACAIRADCKQCSHAMIRSLVIDGNRPQLLRIPKGDALIEVGNAESQTVRDCKLYEPRGWSALHFREGDERQCRFGHIVDNEIGPCGEEWDDEYDSMDETKPLWGNPRADGISLACKDSIVERNVVYDATDGAIVLFGSAGSTVKNNHVYARTRVILGGINLVDYEPWDGDYTNVKVHHNHLYALGRYFKVGIVIGPASWSDDTESVVHSASVTDNEFSGGYWGYGIVVASAKNFEVLRNKVIWDGEQGVARFSGVPGSRCPKAPENGKPTAFLINRGSAKGIFQDDFVNGEVQHIICLNPDQDPPYKPWRFRDSPEAIAAKQAENPTANSAFDSRIAEALVSYQMSLLNSMDAMTQKVEHLTNPIVDDALPFVHEHERAEADKKARQEASRKEKESGNKDVDMLNVKVEELEKSGRRLKKALDGLKSDFEGLSGRLKKSADENKPIIETIFVTSQNLLLGATSQQN
- glycan array binding signal (z-score) [1]: 2.82
- glycan array binding signal (z-score) [2]: -0.654
- glycan array binding signal (z-score) [3]: -0.203
- glycan array binding signal (z-score) [4]: 0.002
- glycan array binding signal (z-score) [5]: 0.252
- glycan array binding signal (z-score) [6]: 2.34
- glycan array binding signal (z-score) [7]: 1.04
- glycan array binding signal (z-score) [8]: 2.14
- glycan array binding signal (z-score) [9]: -0.304
- glycan array binding signal (z-score) [10]: 0.415
- glycan array binding signal (z-score) [11]: -0.533
- glycan array binding signal (z-score) [12]: 15
- glycan array binding signal (z-score) [13]: -0.195
- glycan array binding signal (z-score) [14]: 0.072
- glycan array binding signal (z-score) [15]: 2.91
- glycan array binding signal (z-score) [16]: 2.41
- glycan array binding signal (z-score) [17]: 5.6
- glycan array binding signal (z-score) [18]: 4.38
- glycan array binding signal (z-score) [19]: 1.03
- glycan array binding signal (z-score) [20]: 2.33
- glycan array binding signal (z-score) (Gal(b1-6)Gal): -0.233
- glycan array binding signal (z-score) (Gal4S6S(b1-4)GlcNAc): -0.366
- glycan array binding signal (z-score) (Gal6S(b1-3)GlcNAc): 0.304
- glycan array binding signal (z-score) [21]: 0.766
- glycan array binding signal (z-score) (Glc(a1-4)Glc): 0.352
- glycan array binding signal (z-score) [22]: -0.56
- glycan array binding signal (z-score) (GlcA(b1-3)GlcNAc): 0.759
- glycan array binding signal (z-score) [23]: 0.052
- glycan array binding signal (z-score) [24]: -0.137
- glycan array binding signal (z-score) [25]: -0.848
- glycan array binding signal (z-score) (GlcNAc(b1-3)Gal): -0.639
- glycan array binding signal (z-score) [26]: -0.235
- glycan array binding signal (z-score) [27]: -0.565
- glycan array binding signal (z-score) [28]: -0.631
- glycan array binding signal (z-score) [29]: -0.045
- glycan array binding signal (z-score) (GlcNAc(b1-6)GalNAc): -0.262
- glycan array binding signal (z-score) (MurNAc(b1-4)GlcNAc): 5.14
- glycan array binding signal (z-score) [30]: 0.345
- glycan array binding signal (z-score) [31]: -0.618
- glycan array binding signal (z-score) [32]: -1.05
- glycan array binding signal (z-score) [33]: 0.071
- glycan array binding signal (z-score) [34]: 3.7
- glycan array binding signal (z-score) [35]: 0.371
- glycan array binding signal (z-score) [36]: 2.36
- glycan array binding signal (z-score) [37]: -0.36
- glycan array binding signal (z-score) (Neu5Ac(b2-6)GalNAc): -0.769
- glycan array binding signal (z-score) [38]: -0.531
- glycan array binding signal (z-score) [39]: -0.771
